Data on 113 compounds can be found in ChEMBL document CHEMBL4513216, “Probing the Open Global Health Chemical Diversity Library for Multistage-Active Starting Points for Next-Generation Antimalarials” (ACS Infect Dis, 2020).

Molecules are shown by their SMILES. Out of some 69,000 compounds screened, about 8,600 (12%) showed an effect of 50% or more. This is one part of a sample in which strong results are shown more often than they occur.

This assay has as its system Plasmodium berghei. The experiment in a line: Screen against P. berghei liver stage (PbLuc), transformed with Luciferase, at 10uM. As to conditions: tested at 10 uM. The class given is functional, HepG2.
As to `CC(O)CN1CCC(CN(C)CCC(=O)NC2CCCCC2)CC1` (stereo not drawn), the INHIBITION is recorded as 19.7%. On to `Cc1cnn(CCNCc2ccccc2OCc2ccncc2)c1`, for which the INHIBITION was -15.5%. The value for `c1ccc(CN2CCCC(c3nccnc3-n3ccnc3)C2)cc1` (stereo not drawn) was 33.5%. Take `Cc1c(NC(=O)c2ncn[nH]2)cccc1C(=O)NC(C)(C)C`: the INHIBITION was found to be 59.5%.

Take `Cc1cc(C)c2c(N3CCC(C(=O)N4CCOCC4)CC3)ncnc2n1`: the INHIBITION is 30.9%. The value for `Cc1ccc([C@]2(O)CC[C@H]3CN(Cc4ccncc4)C[C@H]32)nc1` was 66.4%; that for `COCCO[C@H]1CCN(C(=O)NC2CC2)[C@H]1Cc1cnn(C)c1` was 62.8%; that for `CC(=O)NC1CCN(C(=O)Nc2cccc(SC(F)F)c2)CC1` was 27.9%. For the compound `CSCC(=O)N1CCCN(c2ccncc2C)CC1`, the INHIBITION stood at 49.2%. Regarding `C[C@@]1(O)CCN(Cc2cc[nH]n2)C[C@H]1Oc1cccc(F)c1`, the INHIBITION is given as 66.4%.

Take `O=C(NCc1nccs1)N1CCOC(c2ccccc2Cl)C1` (stereo not drawn): the INHIBITION is reported as 19.9%. Under `O=C(c1ccncc1F)N1CCc2onc(COc3cccnc3)c2C1` stands 29.9%. As for `CC(C)CCC(=O)NCCc1ccn(-c2ccccc2)n1`, the INHIBITION was determined as 5.7%. In the case of `CC(C)c1cc(C(=O)N2CCOCC2CC(=O)c2ccco2)nn1C` (stereo not drawn), the INHIBITION is -4.35%. Under `O=C(Cc1cccnc1)N1CCCC2(CCN(C3CCOCC3)C2)C1` (stereo not drawn) stands -62.2%. The value for `CC1CCN(c2ccc(=O)n(CC(=O)N(C)Cc3ccccc3)n2)CC1` was -17.1%. Under `CCC(CC)C(=O)N(C)CC(=O)Nc1ccc(Br)cn1` stands 21.5%. As to `Cc1nc[nH]c1CN1CCC2(CC1)CC(Nc1ncccn1)CO2` (stereo not drawn), the INHIBITION was determined as 27.6%. The value for `Cc1ccc(CN2CC[C@H]3CO[C@H](CN(C)C)[C@H]3C2)o1` was 53.9%; that for `CCOC(=O)CNc1nc(C(C)(C)C)nc2c1cnn2C` was 51.3%; that for `CC(C)c1nc(O)c2nnn(C[C@H]3CCCN(Cc4ccsc4)C3)c2n1` was 32.3%. Take `CCOc1ncnc2c1CCN(S(=O)(=O)c1ccccc1)CC2`: the INHIBITION came to 41.2%. Under `OC1CCN(c2ccnc(NCCc3ccccc3Cl)n2)CC1` stands 39.1%. For the compound `COc1cccc2ccn(CC(=O)NCCC(C)C)c12`, the INHIBITION is recorded as 9.04%. Turning to `COc1cccc(CN2CC[C@H](c3nnc(-c4ccco4)o3)C2)c1`, the INHIBITION is listed as -26.1%. The value for `CC(C)Oc1ncc(C(=O)N2CCC(CC(N)=O)CC2)cc1Cl` was 16.9%. In the case of `CCc1nc(C2CCCN2CCC(=O)N2CCc3ccccc32)no1` (stereo not drawn), the INHIBITION turned out to be 46.2%. Take `CCOc1ccnc(N2CCN(Cc3ncccc3C)CC2)n1`: the INHIBITION is on record as 27.9%. For `Cc1noc(NC(=O)c2ccc(F)cc2)n1`, the INHIBITION was determined as 25.1%. Under `CCc1nnc2n1CCN(C(=O)c1nc(-c3ccco3)sc1C)C2` stands 21.5%. As to `O=C(c1cscn1)N1CCc2c(COCC3CC3)cncc2C1`, the INHIBITION was 58.4%. Under `O=C(c1ccc(Cl)cc1)N1CCn2c(nn(-c3ccc(Cl)cc3)c2=O)C1` stands 35%; under `Cc1cc(CNCc2c(C(C)C)nn(C)c2N2CCOCC2)no1`, 28.8%; under `CCc1nc(CN(C)C(=O)CSC)no1`, -4.96%. Under `COc1ccccc1/C=C/CNCC1CCc2nncn2C1` (stereo not drawn) stands 38%. Under `Cc1nc(C)n(CC2CCCCN2CC(=O)Nc2nnc(C)s2)n1` (stereo not drawn) stands 4.71%.

`CN(C)CCN1C(=O)CCCC12CCCN(Cc1cccs1)C2` (stereo not drawn): the INHIBITION turned out to be -3.58%.

With `CC(C)CN1C[C@@H]2C[C@H](C(=O)NC3CCC3)[C@H](C1)O2`, the INHIBITION was 31.5%. For the compound `Cc1ccc(-c2ccnc(N3CCC4(CC3)CNC(=O)O4)n2)c(C)n1`, the INHIBITION is on record as 30.9%. The value for `Cc1ccc(C(NC(=O)CN2CCc3c(ncn3C)C2)C2CC2)cc1` (stereo not drawn) was 6.99%. The value for `O=C(c1cscn1)N1C[C@H](OCc2cccnc2)[C@H]2COC[C@H]21` was 3.58%; that for `COc1ccc(CN2CCCC3(CCN(c4ccsc4)C3=O)C2)cc1` (stereo not drawn) was 72.8%.

As to `Cc1cc(CN2CCCC2c2noc(C3CC3)n2)c2ccccc2n1` (stereo not drawn), the INHIBITION is 64.5%. Under `O=C1[C@H]2CN(Cc3nccs3)C[C@H]2CN1c1ccsc1` stands 32.4%. The value for `CCN(CCn1cccn1)C(=O)CN1C(=O)OC[C@@H]1c1ccccc1` was 9.63%; that for `Cc1ccc(CN2CCC3(CC2)C(=O)Nc2ccccc23)s1` was 23.5%. Under `O=C(Nc1nc2c(s1)CCC2)c1cccnc1N1CCOCC1` stands 34%; under `O=C(c1cnccn1)N1C[C@@H](OCc2ccncc2)[C@@H]2OCCC[C@@H]21`, 33%; under `CSC(C)CCN(Cc1ccccn1)Cc1sccc1C` (stereo not drawn), 62.9%. Regarding `COc1cccc2c1ccn2CCC(=O)N1CCC(C(=O)O)CC1`, the INHIBITION worked out at 25.1%. On to `c1cc(C2CCCN2CC2CC2)n[nH]1` (stereo not drawn), for which the INHIBITION was -14.2%. The value for `COc1ccc(Cl)cc1CS(=O)(=O)Cc1nc(C)no1` was 60.4%. On to `O=C(NCC1Cn2nnc(-c3ccncc3)c2CO1)c1ccc[nH]1` (stereo not drawn), for which the INHIBITION is on record as 31.4%. In the case of `CCCS(=O)(=O)N1C[C@@H]2COC[C@@H](Cc3nc(C)no3)[C@@H]2C1`, the INHIBITION was found to be 61.9%. With `C[C@@H]1CN(Cc2ccoc2)C[C@]12CCN(CC(=O)N(C)C)C2=O`, the INHIBITION came out at 23.5%. Under `O=C(NC[C@H]1C[C@@H]2CCN1C[C@@H]2CN1CCCCC1)Nc1ccsc1` stands 33.2%; under `c1ccc(Cn2cc(CNCC3CNc4ccnn4C3)cn2)cc1` (stereo not drawn), 9.54%; under `CCc1nc(CN2CCN(C(=O)c3cnccn3)CC2)cs1`, 9.94%. Under `Cc1cc(NC(=O)c2ccc(F)cc2Cl)n(C)n1` stands -23.8%; under `CCOc1ccc(CN(CC)C(=O)c2ccc(C)[nH]c2=O)cc1OC`, 20.85%; under `CN1CCN(c2ccc(Br)cc2NC(=O)c2ccco2)CC1`, 46.3%. The value for `NC(=O)c1ccccc1Oc1cccc(C2CCCNC2)n1` (stereo not drawn) was -13.2%.

For the compound `Cc1nc(C)n(CC(=O)N2CCCC(c3nc(C)n4c(C)csc34)C2)n1` (stereo not drawn), the INHIBITION stood at 8.12%. The value for `Cc1ccc(-c2ncc(C(=O)NCCNC(=O)C(C)C)s2)c(C)c1` was -10.9%; that for `Cc1nccn1CC1CCCN1CCCc1nc(-c2cccs2)no1` (stereo not drawn) was 68.4%. The value for `Cc1nc(CN2CCCN(C(=O)c3sccc3C#N)CC2)cs1` was -27.8%; that for `CC(Cn1cccn1)NC(=O)N1CCN(Cc2ccncc2)CC1` (stereo not drawn) was -4.94%; that for `CCCn1nc(C)c(C(=O)N(C)[C@@H]2CC[C@@H](OC)[C@@H]2O)c1C` was 40.65%. Under `Cc1ccc(C(=O)N2Cc3c(CN4CCCCC4)nn(C)c3C2)cc1F` stands -31%. With `CCc1cnc(N2C[C@@H]3[C@@H](C(=O)N(C)C)CCS(=O)(=O)[C@@H]3C2)nc1`, the INHIBITION worked out at 36.7%. Under `COCCOc1ccc(CNC2CCc3ncnn3C2)cc1OC` (stereo not drawn) stands 49.5%; under `O=C1COc2ccc(C(=O)NS(=O)(=O)c3ccccc3Cl)cc2N1`, 14.1%; under `Cc1csc(N2CCCN(CCC(=O)NC(N)=O)CC2)n1`, 9.54%. On to `Cc1cc(=O)[nH]c(=O)n1-c1cccc(Cl)c1Cl`, for which the INHIBITION was found to be 17.1%. The value for `Cc1nc(N2C[C@H]3CNC[C@H]3C2)c2sccc2n1` was 55.6%; that for `CCNc1cc2c(nn1)CCN(C(=O)c1cccc3c1OCO3)C2` was -4.16%. Under `CC(Cc1cccc(Cl)c1)NC(=O)NCc1ncnn1C` (stereo not drawn) stands 64.3%. Turning to `N#Cc1c(F)cccc1Nc1cnn(CC(O)CN2CCOCC2)c1` (stereo not drawn), the INHIBITION came out at 44.9%. With `COCCNc1nc(N2CCCC2)nc2nccnc12`, the INHIBITION is 6.29%.

Turning to `O=C1CCc2cc(-c3csc(CCN4CCOC4=O)n3)ccc2N1`, the INHIBITION is reported as -26.6%. As to `Cn1c2ccccc2c2ncn(CCCN3CCOCC3)c(=O)c21`, the INHIBITION is 29.1%. On to `Cc1ccccc1OCCCNC(=O)C1(C)CC(=O)N2C=CC=CC2=N1` (stereo not drawn), for which the INHIBITION is listed as 9.63%. With `N#Cc1ncn(CCC(=O)Nc2cccc(Cl)c2)n1`, the INHIBITION is on record as 39.5%. Under `COCCOC(=O)N1C[C@@H]2CC[C@H]1CN(C1Cc3ccccc3C1)C2` stands -55%.

As to `O=C(NCCn1nc(C2CCNC2)c2cccnc21)C1CC1` (stereo not drawn), the INHIBITION is reported as 13.5%.

As for `CC(C)CC(=O)NCCn1nc(C2CCNC2)c2cccnc21` (stereo not drawn), the INHIBITION is on record as 44.8%. As to `O=C(NCc1cncc2c1CCN(Cc1cccs1)C2)C1CC1`, the INHIBITION is recorded as 9.67%. `CN(C)C(=O)CCC[S+]([O-])Cc1ccc(F)c(F)c1` (stereo not drawn): the INHIBITION is on record as 31.5%. Under `CCOC(C)C(=O)NCCNS(C)(=O)=O` (stereo not drawn) stands 19.3%. Under `COc1cccc(Cn2ncnc2COC(C)C)c1` stands -16.1%; under `O[C@@H]1Cc2ccccc2[C@@H]1Nc1ncccc1F`, 18%; under `Cc1ccc(C(=O)N(C)CCCc2cnn(C)c2)cc1N1CCNC1=O`, 58.8%. The value for `N#Cc1nc(COc2ccc3c(c2)OCO3)oc1NC1CC1` was 47.1%; that for `CCn1ncc(-c2cc(C(F)F)nc3sc(C(N)=O)c(N)c23)c1C` was 64.8%. As for `Cc1cccc2c1cnn2CCC(=O)NCc1csc(C2CC2)n1`, the INHIBITION is 23.6%. `O=C(C[C@@H]1COC[C@H]2CN(Cc3cccnc3)C[C@@H]12)NCC1CC1`: the INHIBITION is reported as 54.4%.

On to `O=C(c1cccnc1)N1CCOC(Cc2ccccc2Cl)C1` (stereo not drawn), for which the INHIBITION was 0.55%. Under `Fc1cccc(-c2nc(CN3CCCC(Cn4cncn4)C3)co2)c1` (stereo not drawn) stands 11.9%; under `O=C1[C@@H]2CC[C@@H](CN(Cc3nnc(C4CC4)o3)C2)N1Cc1cscn1`, -28.4%. As to `Cc1nocc1C(=O)N1CCc2c(CN(C)C)nn(C)c2C1`, the INHIBITION is recorded as -1.12%. For `Cn1cc(C2CCCN2C(=O)CCCOc2ccc(F)cc2)cn1` (stereo not drawn), the INHIBITION worked out at 0.914%.

For `CC(C)(C)CN1CC(O)CN(C(=O)c2cccc(C(F)(F)F)c2)CC1=O` (stereo not drawn), the INHIBITION is listed as 60.8%. For `CC(C)N(C)C(=O)C1CCC(=O)N(CCc2cccc(F)c2)C1` (stereo not drawn), the INHIBITION is 52.3%. Under `COCCn1cc2c(n1)C(CNS(C)(=O)=O)OCC2` (stereo not drawn) stands -31%; under `CN(Cc1noc(C2CC2)n1)C1CCN(Cc2ccncc2)C1` (stereo not drawn), 45.8%; under `CCN(CC1CCOC1)C(=O)c1cnc2onc(C)c2c1` (stereo not drawn), 34.15%. With `COc1ncccc1-c1cc(C(=O)NC2CC2)ccn1`, the INHIBITION worked out at -68.7%. The value for `Cc1nn(C)c(N(C)C)c1CNC1CCOc2ccccc21` (stereo not drawn) was -5.05%; that for `CN(C)CC1(O)CCN(C(=O)Cc2ccc(Cl)c(Cl)c2)C1` (stereo not drawn) was 39.1%; that for `CC1CN(C(=O)CN(Cc2ccco2)Cc2cccs2)CCO1` (stereo not drawn) was -19.9%.

Take `CCc1nccn1CC(=O)Nc1cccc(N2CCCC2)c1`: the INHIBITION is on record as 74.55%. The value for `COCCN1CCN(S(=O)(=O)C2CC2)Cc2ccc(C)nc21` was 0.804%; that for `CC(C)[C@@H]1CN(CCOc2ccc(Cl)cc2)C[C@H]1NS(C)(=O)=O` was 14.6%.
